The text below walks through data of the supplement of paper PMC13380429.

The subject of the first assay is Vero E6 infected with SARS-CoV-2. Put plainly: morphology score (similarity to uninfected cells); higher = more like uninfected cells. The settings on record: 24 h.
Compound `CCC[C@H](N[C@@H](C)C(=O)N1[C@H](C(=O)O)C[C@@H]2CCCC[C@@H]21)C(=O)OCC` [perindopril] (10 µM) showed a morphology score of 0.104.

As to `O=C(O)CCCC[C@@H]1SC[C@@H]2NC(=O)N[C@@H]21` [biotin] (10 µM), the morphology score was -0.0202.

With `CN(C)C(=O)[C@H](O)[C@H](Cc1ccccc1)NC(=O)c1cc2cc(Cl)ccc2[nH]1` (10 µM), the morphology score amounted to 0.225.

Regarding `CC(C)c1ccc2oc3nc(N)c(C(=O)O)cc3c(=O)c2c1` [amlexanox] (10 µM), the morphology score was -0.183.

With `CN(C)C1CCN(C(=O)c2ccc(NC(=O)Nc3ccc(-c4nc(N5CCOCC5)nc(N5CCOCC5)n4)cc3)cc2)CC1` (10 µM), the morphology score was -0.0113.

`Cc1c(N)c(=O)n(-c2ccccc2)n1C` [ampyrone] (10 µM): the morphology score was -0.0355.

Take `O=C(O)c1cc(O)c2c(c1)[C@H]([C@H]1c3cc(C(=O)O)cc(O)c3C(=O)c3c(O[C@@H]4O[C@H](CO)[C@@H](O)[C@H](O)[C@H]4O)cccc31)c1cccc(O[C@@H]3O[C@H](CO)[C@@H](O)[C@H](O)[C@H]3O)c1C2=O` [sennoside-A] (10 µM): the morphology score was -0.287.

In the case of `Nc1nc(NC[C@H]2CC[C@H](CNS(=O)(=O)c3cccc4ccccc34)CC2)nc2ccccc12` (0.833333 µM), the morphology score is -0.0427.

For `CC(=O)[C@H]1CC[C@H]2[C@@H]3CC[C@H]4C[C@H](O)CC[C@]4(C)[C@H]3C(=O)C[C@]12C` [alfaxalone] (10 µM), the morphology score was -0.0143.

As to `C/C=C(/C)C(=O)O[C@H]1C(C)=C[C@]23C(=O)[C@@H](C=C(CO)[C@@H](O)[C@]12O)[C@H]1[C@@H](C[C@H]3C)C1(C)C` [ingenol-mebutate] (0.833333 µM), the morphology score was -0.298.

As for `CN1C(C)(C)CCCC1(C)C` [pempidine] (10 µM), the morphology score turned out to be 0.0949.

In turn, `OC(CCCN1CCN(c2ncc(F)cn2)CC1)c1ccc(F)cc1` (stereo unspecified) (10 µM) had a morphology score of 0.0906.

In the case of `CCC(=O)OCN1C(=O)C=CC1=O` (10 µM), the morphology score was determined as 0.14.

As to `COc1cc2c(cc1O)C(CCc1ccc(Cl)cc1)N(C)CC2` (stereo unspecified) (10 µM), the morphology score stood at 0.298.

Regarding `CCOC(=O)[C@@]1(CCCCCCOc2ccc(Cl)cc2)CO1` [etomoxir] (10 µM), the morphology score was -0.0546.

In turn, `NCCCC[C@H](NC(=O)[C@@H]1CCCN1C(=O)[C@@H]1CSSC[C@H](NC(=O)CNC(=O)CNC(=O)CN)C(=O)N[C@@H](Cc2ccc(O)cc2)C(=O)N[C@@H](Cc2ccccc2)C(=O)N[C@@H](CCC(N)=O)C(=O)N[C@@H](CC(N)=O)C(=O)N1)C(=O)NCC(N)=O` [terlipressin] (10 µM) had a morphology score of 0.0361.

The test system is the same in the next assay. Put plainly: SARS-CoV-2 infection rate relative to infected DMSO; higher = more infection, active = 60 or less. The settings on record: 24 h.
Turning to `CN(C)CCCOc1nn(Cc2ccccc2)c2ccccc12` [benzydamine] (10 µM), the SARS-CoV-2 infection rate is 70.5% (inactive).

Consider `Nc1nc(N)c(N=O)c(OCC2CCCCC2)n1` (10 µM), for which the SARS-CoV-2 infection rate was 54.5% (active).

As to `CCCCCNC(=N)N/N=C/c1c[nH]c2ccc(OC)cc12` [tegaserod] (10 µM), the SARS-CoV-2 infection rate is 100% (inactive).

For `CC(CNC(=O)c1cccnc1)NC(=O)c1cccnc1` (stereo unspecified) [nicaraven] (10 µM), the SARS-CoV-2 infection rate was 114% (inactive).

On to `Cc1c(C(=O)NN2CCCCC2)nn(-c2ccc(Cl)cc2Cl)c1-c1ccc(Cl)cc1` [rimonabant] (10 µM), for which the SARS-CoV-2 infection rate was 110% (inactive).

On to `C[C@H]1O[C@@H](O[C@H]2[C@@H](O)C[C@H](O[C@H]3[C@@H](O)C[C@H](O[C@H]4CC[C@@]5(C)[C@H](CC[C@@H]6[C@@H]5C[C@@H](O)[C@]5(C)[C@@H](C7=CC(=O)OC7)CC[C@]65O)C4)O[C@@H]3C)O[C@@H]2C)C[C@H](O)[C@@H]1O` [digoxin] (0.833333 µM), for which the SARS-CoV-2 infection rate was 98% (inactive).

In the case of `Nc1nc(O)c2nc(Br)n([C@@H]3O[C@@H]4COP(=O)(O)O[C@H]4[C@H]3O)c2n1` [8-bromo-cGMP] (10 µM), the SARS-CoV-2 infection rate was 97% (inactive).

Turning to `CC(C)(CO)c1cc2cc(NC(=O)C3(c4ccc5c(c4)OC(F)(F)O5)CC3)c(F)cc2n1C[C@@H](O)CO` [tezacaftor] (10 µM), the SARS-CoV-2 infection rate was 108% (inactive).

On to `COc1cc(C(=O)NCc2ccc(OCCN(C)C)cc2)cc(OC)c1OC` [trimethobenzamide] (10 µM), for which the SARS-CoV-2 infection rate is 110% (inactive).

For `O=C(O)[C@H](O)c1ccccc1` [mandelic-acid] (10 µM), the SARS-CoV-2 infection rate is 114% (inactive).

Take `CCOc1c2c(c(OCC)c3ccccc13)C(=O)N(c1ccc(CC(=O)NS(=O)(=O)c3ccccc3)cc1)C2` (10 µM): the SARS-CoV-2 infection rate was 104% (inactive).

`Cc1nc(NC(=O)N2CCC[C@H]2C(N)=O)sc1-c1ccnc(C(C)(C)C(F)(F)F)c1` [alpelisib] (10 µM): the SARS-CoV-2 infection rate is 113% (inactive).

For `Nc1sc2c(c1C(=O)c1ccc(Cl)cc1)CCCC2` (10 µM), the SARS-CoV-2 infection rate is 96.5% (inactive).

Turning to `CNCC(O)c1ccc(O)c(O)c1` (racemic) [DL-Adrenaline] (10 µM), the SARS-CoV-2 infection rate was 109% (inactive).

On to `Cc1ccc(NC2=CC(=O)c3sc(C)nc3C2=O)cc1` [ryuvidine] (0.833333 µM), for which the SARS-CoV-2 infection rate is 104% (inactive).

For `C=C(CC)C(=O)c1ccc(OCC(=O)O)c(Cl)c1Cl` [etacrynic-acid] (10 µM), the SARS-CoV-2 infection rate was 98.5% (inactive).

`O=C(O)/C=C/c1ccc(O)c(O)c1` [caffeic-acid] (10 µM): the SARS-CoV-2 infection rate was 110% (inactive).

With `COc1ccc2cccc(N3CCN(CCNC(=O)c4ccc(F)cc4)CC3)c2c1` (10 µM), the SARS-CoV-2 infection rate is 103% (inactive).

Consider `Nc1ncccc1-c1nc2ccc(-c3ccccc3)nc2n1-c1ccc(C2(N)CCC2)cc1` (10 µM), for which the SARS-CoV-2 infection rate is 29.5% (active).

For `CN1C(=O)COc2c(C(=O)NC3CN4CCC3CC4)cc(Cl)cc21` (stereo unspecified) [azasetron] (10 µM), the SARS-CoV-2 infection rate was 98% (inactive).

Turning to `O=C(O)c1cccnc1Nc1cccc(C(F)(F)F)c1` [niflumic-acid] (10 µM), the SARS-CoV-2 infection rate is 104% (inactive).

On to `Cc1cc(Nc2ncnc3ccc(-c4ccc(CNCCS(C)(=O)=O)o4)cc23)ccc1Oc1ccn2ncnc2c1` [HER2-Inhibitor-1] (10 µM), for which the SARS-CoV-2 infection rate is 95% (inactive).

As to `Cc1ccc(C)c(Oc2ccncc2C(=O)N2CCN(C3CC3)c3ccccc32)c1` (10 µM), the SARS-CoV-2 infection rate was 108% (inactive).

Take `CCOc1ccc(-c2ccc(Cn3c(CC(C)(C)C(=O)O)c(SC(C)(C)C)c4cc(OCc5ccc(C)cn5)ccc43)cc2)cn1` (0.833333 µM): the SARS-CoV-2 infection rate is 118% (inactive).

As to `CCC[C@H](N[C@@H](C)C(=O)N1[C@H](C(=O)O)C[C@@H]2CCCC[C@@H]21)C(=O)OCC` [perindopril] (10 µM), the SARS-CoV-2 infection rate was 95% (inactive).

On to `O=C(O)CCCC[C@@H]1SC[C@@H]2NC(=O)N[C@@H]21` [biotin] (10 µM), for which the SARS-CoV-2 infection rate is 108% (inactive).

Regarding `CN(C)C(=O)[C@H](O)[C@H](Cc1ccccc1)NC(=O)c1cc2cc(Cl)ccc2[nH]1` (10 µM), the SARS-CoV-2 infection rate was 102% (inactive).

Take `CC(C)c1ccc2oc3nc(N)c(C(=O)O)cc3c(=O)c2c1` [amlexanox] (10 µM): the SARS-CoV-2 infection rate is 111% (inactive).

`CN(C)C1CCN(C(=O)c2ccc(NC(=O)Nc3ccc(-c4nc(N5CCOCC5)nc(N5CCOCC5)n4)cc3)cc2)CC1` (10 µM): the SARS-CoV-2 infection rate is 115% (inactive).

With `Cc1c(N)c(=O)n(-c2ccccc2)n1C` [ampyrone] (10 µM), the SARS-CoV-2 infection rate is 113% (inactive).

Turning to `O=C(O)c1cc(O)c2c(c1)[C@H]([C@H]1c3cc(C(=O)O)cc(O)c3C(=O)c3c(O[C@@H]4O[C@H](CO)[C@@H](O)[C@H](O)[C@H]4O)cccc31)c1cccc(O[C@@H]3O[C@H](CO)[C@@H](O)[C@H](O)[C@H]3O)c1C2=O` [sennoside-A] (10 µM), the SARS-CoV-2 infection rate is 113% (inactive).

For the compound `Nc1nc(NC[C@H]2CC[C@H](CNS(=O)(=O)c3cccc4ccccc34)CC2)nc2ccccc12` (0.833333 µM), the SARS-CoV-2 infection rate is 93.5% (inactive).

Take `CC(=O)[C@H]1CC[C@H]2[C@@H]3CC[C@H]4C[C@H](O)CC[C@]4(C)[C@H]3C(=O)C[C@]12C` [alfaxalone] (10 µM): the SARS-CoV-2 infection rate is 112% (inactive).

Regarding `C/C=C(/C)C(=O)O[C@H]1C(C)=C[C@]23C(=O)[C@@H](C=C(CO)[C@@H](O)[C@]12O)[C@H]1[C@@H](C[C@H]3C)C1(C)C` [ingenol-mebutate] (0.833333 µM), the SARS-CoV-2 infection rate is 95% (inactive).

Consider `CN1C(C)(C)CCCC1(C)C` [pempidine] (10 µM), for which the SARS-CoV-2 infection rate was 96% (inactive).

`OC(CCCN1CCN(c2ncc(F)cn2)CC1)c1ccc(F)cc1` (stereo unspecified) (10 µM): the SARS-CoV-2 infection rate is 108% (inactive).

With `CCC(=O)OCN1C(=O)C=CC1=O` (10 µM), the SARS-CoV-2 infection rate is 97% (inactive).

As for `COc1cc2c(cc1O)C(CCc1ccc(Cl)cc1)N(C)CC2` (stereo unspecified) (10 µM), the SARS-CoV-2 infection rate is 72% (inactive).

Take `CCOC(=O)[C@@]1(CCCCCCOc2ccc(Cl)cc2)CO1` [etomoxir] (10 µM): the SARS-CoV-2 infection rate was 109% (inactive).

With `NCCCC[C@H](NC(=O)[C@@H]1CCCN1C(=O)[C@@H]1CSSC[C@H](NC(=O)CNC(=O)CNC(=O)CN)C(=O)N[C@@H](Cc2ccc(O)cc2)C(=O)N[C@@H](Cc2ccccc2)C(=O)N[C@@H](CCC(N)=O)C(=O)N[C@@H](CC(N)=O)C(=O)N1)C(=O)NCC(N)=O` [terlipressin] (10 µM), the SARS-CoV-2 infection rate is 112% (inactive).
